# Test results taken from PubChem BioAssay (NCI).
# Compounds without any hit were thinned out: in the full panel of roughly 83,000, 20% have a hit.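 The endpoint reported here, percent growth, reads 100 for growth as untreated, 0 for no net growth and -100 for all cells dead.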 A number with no mark means an inactive call. Active and inactive are the calls of the source. Rule for the calls: active = growth percent below 10; inactive = the rest.
# Key:
# Experiment in all cases: NCI-60 one-dose screen, 48 h (100 = growth as untreated, 0 = no growth, -100 = all killed)
# Conditions in all cases: 10 µM unless noted
# NCI-H23 lung = tested on: NCI-H23 lung
# NCI-H226 lung = tested on: NCI-H226 lung
# NCI-H322M lung = tested on: NCI-H322M lung
# HOP-62 NSCLC = tested on: HOP-62 NSCLC
# NCI-H460 lung = tested on: NCI-H460 lung
# HOP-92 NSCLC = tested on: HOP-92 NSCLC
# NCI-H522 lung = tested on: NCI-H522 lung
# A549/ATCC NSCLC = tested on: A549/ATCC NSCLC
# 786-0 renal = tested on: 786-0 renal
# COLO 205 colon = tested on: COLO 205 colon
# DU-145 prostate = tested on: DU-145 prostate
# K-562 leukemia = tested on: K-562 leukemia
# MALME-3M melanoma = tested on: MALME-3M melanoma
# MDA-MB-231 breast = tested on: MDA-MB-231 breast
# RXF 393 renal = tested on: RXF 393 renal
# SF-268 CNS = tested on: SF-268 CNS
# SF-295 CNS = tested on: SF-295 CNS
# SF-539 CNS = tested on: SF-539 CNS
# UACC-257 melanoma = tested on: UACC-257 melanoma
# M14 melanoma = tested on: M14 melanoma
Compound,growth (NCI-H23 lung),growth (NCI-H226 lung),growth (NCI-H322M lung),growth (HOP-62 NSCLC),growth (NCI-H460 lung),growth (HOP-92 NSCLC),growth (NCI-H522 lung),growth (A549/ATCC NSCLC),growth (786-0 renal),growth (COLO 205 colon),growth (DU-145 prostate),growth (K-562 leukemia),growth (MALME-3M melanoma),growth (MDA-MB-231 breast),growth (RXF 393 renal),growth (SF-268 CNS),growth (SF-295 CNS),growth (SF-539 CNS),growth (UACC-257 melanoma),growth (M14 melanoma)
COc1cc2nc(N3CCCC3)nc(NCC3CCCCC3)c2cc1OC,57.3%,80.1%,50.1%,74.7%,-45% (active),-16.9% (active),-57.2% (active),6.9% (active),-82.5% (active),-86.2% (active),36.2%,-9.67% (active),-87.8% (active),-39.9% (active),-84% (active),74.4%,-70.9% (active),-84.2% (active),-82.8% (active),-79.3% (active)
Oc1cccc2ccc(N/N=C/c3cc(CN4CCOCC4)c(O)c4ncccc34)nc12,-2.08% (active),26.5%,27.7%,7.13% (active),-7.47% (active),43.5%,-13.7% (active),5.15% (active),19.4%,12.2%,22.4%,13.4%,16.3%,20%,10.4%,18.7%,17.5%,9.66% (active),17.8%,4.83% (active)
Nc1n[nH]c2ccc([C@@H]3Nc4cc5c(cc4[C@H]4C6CCC(C6)[C@@H]34)C(=O)NC5)cc12 (stereo partly specified),28.3%,4.99% (active),42.1%,39.4%,1.7% (active),75.3%,16.9%,26.4%,17.3%,-40.1% (active),-17.9% (active),7.25% (active),49.8%,37.9%,27.1%,22.8%,10.8%,-24.9% (active),76.7%,
Cn1c(NCCc2ccc(O)c(O)c2)nc2c1c(=O)n(Cc1ccc(Cl)c(Cl)c1)c(=O)n2C,91.5%,73.7%,82.1%,104%,88.2%,45.3%,-28.7% (active),80.3%,83%,57.4%,74.5%,79.6%,75.7%,69.5%,72%,64.8%,97.3%,75.6%,84.6%,
CC1SC(c2ccc(N(C)C)cc2)N(NC(=O)C(O)(c2ccccc2)c2ccccc2)C1=O (stereo unspecified),98.5%,105%,81%,97.1%,144%,74.6%,84.6%,79.6%,97.7%,102%,97.2%,86.1%,87.6%,99.1%,118%,141%,27.9%,96.7%,106%,
O=C(CCl)Oc1ccc(-c2ccccc2)c(Br)c1,100%,96.4%,105%,107%,104%,92%,107%,106%,105%,108%,104%,103%,107%,109%,106%,104%,107%,99.4%,106%,
CC(C)C1=C[C@@]23CC[C@@H]4[C@](C)(CCC[C@@]4(C)C(=O)N4CCCNCC4)[C@H]2C[C@@H]1[C@H]1C(=O)CCC(=O)[C@H]13,96.4%,101%,106%,97.3%,104%,101%,91.5%,101%,104%,134%,114%,93.5%,99.9%,109%,104%,97.8%,93.7%,93.7%,106%,93%
N#C/C(=C\c1ccc(-c2ccc(Cl)c(Cl)c2)o1)c1nc(-c2ccco2)cs1,86.6%,81.5%,79.8%,79.9%,87.7%,109%,89.3%,113%,110%,106%,114%,113%,89.1%,84.1%,121%,97.2%,98.7%,101%,118%,99.3%
COc1cc2c(cc1-c1c(C)noc1C)ncc1nc(C3CCCC3)n([C@H](C)COC(F)F)c12,53.7%,48.1%,46.6%,32%,51%,20%,22.6%,31.6%,45.9%,23.9%,67.7%,23.5%,71.1%,44.6%,48.6%,62.6%,50.3%,38.5%,32.1%,40.9%
CCOC(=O)c1c(CN2CCN(C)CC2)nc2ccc(Cl)cc2c1-c1ccccc1,74.7%,103%,108%,70.8%,59.5%,30.8%,65.8%,67.2%,57.5%,97%,85.7%,11.7%,38.6%,70.7%,42.9%,77.9%,28.8%,61.9%,-38% (active),
O=c1cc(/C(=C2/C=CC=N2)c2ccc[nH]2)c2cc(Cl)ccc2o1,62.3%,35%,55.8%,50.4%,24.3%,66.5%,56.1%,55.2%,22.4%,87.2%,47%,24.8%,66.6%,71%,-29.1% (active),56.4%,13.9%,16.1%,38.3%,
CCOc1cc2ncc(C#N)c(Nc3ccc(OCc4cccc(F)c4)c(Cl)c3)c2cc1NC(=O)CC1CCSS1 (stereo unspecified),47.4%,56.1%,6.49% (active),14.9%,-56.6% (active),66.7%,58.2%,-69.7% (active),88.5%,32.2%,-24.9% (active),10.5%,56.5%,14.5%,50.2%,-22.3% (active),91.3%,49.9%,64.8%,
Nc1ccc(-c2cc3c(NCc4ccccc4)ncnc3s2)cc1,66.6%,65.9%,60.7%,92.1%,90.7%,85.5%,72.5%,70.9%,79.2%,108%,55.8%,61.8%,91.3%,86%,74.2%,86.9%,83.5%,86%,85.8%,
Cc1ccc(-c2onc3c(=O)[nH]nc(-c4ccccc4)c23)cc1,22.8%,61.6%,56.9%,26.5%,19.1%,31.8%,-19.5% (active),31.5%,37.1%,7.07% (active),19.4%,14.7%,82.6%,34.9%,31.8%,48.6%,23.7%,-4.93% (active),47.3%,23.2%
COc1ccc(-n2nc(C)c3c(Nc4ccc(NC(=O)Nc5c(Cl)cccc5Cl)cc4)ncnc32)cc1,52.1%,37.2%,57.7%,50.3%,50.4%,43.9%,58%,44.6%,55.2%,70.1%,51.4%,79.1%,31.3%,30.6%,26.2%,59.4%,85.2%,30%,53%,
